Source: PubChem BioAssay (NCI)
The panel holds about 83,000 compounds, 20% with a hit somewhere; the sample as a whole holds those more often.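 Negative percent growth values reflect cell death: -40 means 40% of the cells present at the start died, and -100 means all died.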 A number with no mark means an inactive call. Activity calls are given as the source filed them. Rule for the calls: active = growth percent below 10; inactive = the rest.

Legend:
Assay in all cases: NCI-60 one-dose screen, 48 h (100 = growth as untreated, 0 = no growth, -100 = all killed)
Settings in all cases: 10 µM
[1] = test system: HCT-15 colon
[2] = test system: HT29 colon
[3] = test system: SNB-75 CNS
[4] = test system: SNB-19 CNS
[5] = test system: U251 CNS
[6] = test system: PC-3 prostate
[7] = test system: SK-MEL-5 melanoma
[8] = test system: UACC-62 melanoma
[9] = test system: LOX IMVI melanoma
[10] = test system: SK-MEL-28 melanoma

Row | SMILES | growth [1] | growth [2] | growth [3] | growth [4] | growth [5] | growth [6] | growth [7] | growth [8] | growth [9] | growth [10]
1 | O=C1c2ccccc2C(=O)N1CCCCNc1ccccc1 | 96.8% | 110% | 90.8% | 96.8% | 86.3% | 75.5% | 105% | 96% | 117% | 113%
2 | COc1cc(C2C(C#N)=C(N)Oc3cc(O)ccc32)cc(OC)c1OC (stereo not given) | 30.1% | 2.42% (active) | 33.9% | 44.9% | 11.1% | 21.5% | 23% | 38.4% | 45.7% | 58%
3 | O=C1/C=C/[C@@H](O)[C@@H]2C[C@@H](O)C[C@H]2/C=C/CCC[C@H](CCc2ccc(NC(=S)Nc3ccc4c(c3)C(=O)OC43c4ccc(O)cc4Oc4cc(O)ccc43)cc2)O1 | 3.98% (active) | 1.54% (active) | 48.9% | 34.1% | 20% | 23.3% | -87.2% (active) | 16.3% | -51.4% (active) | 9.95% (active)
4 | Cc1ccc2nc(Cl)c(-c3nc4ccccc4o3)cc2c1 | 79.4% | 102% | 90.2% | 93.2% | 102% | 79.8% | 88.7% | 94.9% | 82.8% | 104%
5 | CNS(=O)(=O)Oc1ccc(-c2sc3cc(OS(=O)(=O)NC)ccc3c2C(=O)c2ccc(OCCN3CCCCC3)cc2)cc1 | 35.2% | 31.1% | 69.3% | 82.7% | 66.9% | 42.4% | 49.7% | 74.7% | 32.8% | 79.2%
6 | COc1ccc(CCN2CCC(Nc3nc4ccccc4n3Cc3ccc(F)cc3)CC2)cc1 | -23% (active) | -53.6% (active) | -29.9% (active) | 40.6% | -70.9% (active) | 29.4% | -100% (active) | -85.6% (active) | -87.9% (active) | -76.7% (active)
7 | CN(C)CCCOc1cccc(NC2=C(Cl)C(=O)C(Nc3cccc(OCCCN(C)C)c3)=C(Cl)C2=O)c1 | -19.5% (active) | -67.4% (active) | 53.8% | -42.3% (active) | -78% (active) | 0.365% (active) | -96.5% (active) | -72.9% (active) | -82.6% (active) | -72.7% (active)
8 | COc1cc2cc(Oc3ccc(NC(=O)c4ccc(Cl)c(C(F)(F)F)c4)cc3)c(C)nc2cc1OC | 26.9% | 26% | 68.4% | 39.3% | 2.03% (active) | 4.32% (active) | 25.5% | 13.9% | 33% | 66.9%
9 | CC(C)(C)OC(=O)N1CCc2c(sc3ncnc(N/N=C/c4cccc(Br)c4)c23)C1 | 18.8% | 47.7% | 67.6% | 64.7% | 51% | 44.4% | 44.1% | 43% | 33.1% | 75.2%
10 | CCN(CC)CCOc1cccc2c1C(=O)c1ccccc1C2=O | 94.6% | 80.6% | 86.4% | 92.1% | 93.4% | 83.5% | 93.7% | 95.2% | 84.1% | 111%
11 | O=C(O)c1cn(C2CC2)c2cc(N3CCN(C(=O)c4cc(-c5ccc(Cl)cc5)nc5ccccc45)CC3)c(F)cc2c1=O | 90.8% | 96.1% | 77.2% | 86% | 96% | 70.7% | 85.4% | 66.6% | 63.4% | 96.6%
12 | C1CN(CC2CCC(CN3CCOCC3)O2)CCO1 (stereo not given) | 101% | 102% | 96.5% | 105% | 108% | 105% | 105% | 106% | 93.2% | 105%
13 | CCOC(=O)c1cc(C(=O)c2cc(OC)c(OC)c(OC)c2)n2ccc(-c3cc[n+](CC(=O)c4cc(OC)c(OC)c(OC)c4)cc3)cc12 | 83.3% | -10.1% (active) | 75.8% | 32.2% | -73.6% (active) | 54.1% | 81.4% | 87.4% | -43.9% (active) | 98.3%
14 | CC1/C=C/C=C/C=C/C=C/C=C/C=C/C=C/C(O[C@@H]2O[C@H](C)[C@H](O)[C@@H](O)[C@@H]2N)CC(O)C(C(=O)O)C(O)CC(=O)CC(O)CC(O)CC(O)CC(=O)CCCC(=O)CC(=O)OC1C(C)CC(C)C(O)CC(=O)c1ccc(N)cc1 (stereo not given in full) | -95.5% (active) | -76.7% (active) | -96.6% (active) | -99% (active) | -100% (active) | -95.7% (active) | -99% (active) | -98.7% (active) | -96.9% (active) | -94.3% (active)
15 | CCc1c2c(nc3ccc(OC(=O)N4CCC(N5CCCCC5)CC4)cc13)-c1cc3c(c(=O)n1C2)COC(=O)[C@]3(O)CC | 53.1% | 28.8% | -5.06% (active) | 26% | 13.6% | 40.9% | -11.9% (active) | 17.9% | 4.61% (active) | 67%
16 | N#CC1=C(N)Oc2cc(N)ccc2C1c1cccnc1 (stereo not given) | 95.6% | 93.8% | 79.3% | 103% | 102% | 88.7% | 99.3% | 101% | 95.1% | 102%
17 | CN(C)c1ccc(/C=N/NC(=O)c2ccccc2Nc2cccc(C(F)(F)F)c2)cc1 | 78.2% | 97.2% | 94.4% | 92.7% | 81.1% | 76.1% | 81.8% | 86.3% | 65.3% | 91.2%
18 | OCC1OC(n2cnc3c(NCc4ccco4)ncnc32)C(O)C1O (stereo not given) | 6.12% (active) | 23.3% | 14.7% | 28.5% | 43.7% | 22% | 23.7% | 32.5% | -63.7% (active) | 68.1%
19 | O=C1CC(SC(=S)C2CCCC2=O)C(=O)N1 (stereo not given) | 98.1% | 103% | 105% | 94.7% | 97.1% | 97.1% | 103% | 102% | 97.5% | 113%
20 | O=[N+]([O-])c1ccc2ncccc2c1Cl | 13.2% | 9.81% (active) | 73.9% | 62.7% | 35.9% | 38.5% | 89.3% | 54.7% | 20.9% | 76.2%
